Here are results for 39 compounds from ChEMBL document CHEMBL3988442, “University of Dundee, Small-Polar-MMV Screening Library” (2021).

Potency and affinity values are given separately.

In the first assay the target is Protein translocase subunit SecA (Escherichia coli (strain K12)) (UniProt P10408). The assay can be described thus: Assay to Identify E. coli SecA ATPase Inhibitors. Particulars: 30 µM. In kind it is functional. Details: scale not given: direction of the effect not stated beside the values.
Protein translocase subunit SecA (Escherichia coli (strain K12)), sequence (P10408 whole entry): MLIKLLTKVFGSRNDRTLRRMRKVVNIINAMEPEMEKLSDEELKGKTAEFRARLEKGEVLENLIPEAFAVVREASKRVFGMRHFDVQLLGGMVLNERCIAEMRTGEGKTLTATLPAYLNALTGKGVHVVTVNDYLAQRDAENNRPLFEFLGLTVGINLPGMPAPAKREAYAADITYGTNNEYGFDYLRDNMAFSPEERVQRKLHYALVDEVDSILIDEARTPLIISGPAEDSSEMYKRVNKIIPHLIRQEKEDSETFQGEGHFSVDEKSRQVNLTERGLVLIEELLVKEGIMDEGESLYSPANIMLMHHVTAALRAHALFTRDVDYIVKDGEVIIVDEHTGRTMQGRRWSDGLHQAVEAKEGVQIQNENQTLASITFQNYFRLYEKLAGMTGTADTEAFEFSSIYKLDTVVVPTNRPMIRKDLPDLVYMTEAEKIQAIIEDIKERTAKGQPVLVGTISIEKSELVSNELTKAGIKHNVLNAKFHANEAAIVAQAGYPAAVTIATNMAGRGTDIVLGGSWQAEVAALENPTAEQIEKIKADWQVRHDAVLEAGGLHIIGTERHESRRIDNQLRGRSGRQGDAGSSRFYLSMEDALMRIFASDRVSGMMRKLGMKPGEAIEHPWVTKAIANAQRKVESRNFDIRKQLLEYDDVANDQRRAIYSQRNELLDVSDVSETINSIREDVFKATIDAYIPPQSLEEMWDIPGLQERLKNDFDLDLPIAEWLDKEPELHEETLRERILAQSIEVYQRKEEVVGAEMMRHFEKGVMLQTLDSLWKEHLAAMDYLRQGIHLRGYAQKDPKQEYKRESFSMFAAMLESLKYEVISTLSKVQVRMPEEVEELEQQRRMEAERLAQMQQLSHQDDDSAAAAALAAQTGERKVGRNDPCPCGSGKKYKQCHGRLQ
On to `CCN(CC)C(=O)c1ccn(COc2cc(C)cc(C)c2)n1`, for which the Percent Effect was -0.199%.

For `Cc1cc(C(=O)N2C[C@@H]3COC[C@]3(c3nnc(C4CC4)o3)C2)on1`, the Percent Effect is -4.61%.

In the case of `COC(=O)c1ccc(N2CCN(CCN3CCOCC3)C(C)C2)cc1` (stereo not drawn), the Percent Effect was -7.58%.

As for `Cc1ccc(N2CCCC(NCc3cscn3)C2)nn1` (stereo not drawn), the Percent Effect is -1.67%.

For the compound `Cc1noc2ncc(C(=O)N(CC3CCOC3)C3CC3)cc12` (stereo not drawn), the Percent Effect was -0.0275%.

For `Cc1cnn(CC2CCCN2c2nn3cc(C)nc3s2)c1` (stereo not drawn), the Percent Effect is -7.38%.

Take `CCC(NC(=O)C1CCN(S(C)(=O)=O)CC1)c1ccc(OC)c(C)c1` (stereo not drawn): the Percent Effect is -0.552%.

With `CNC(=O)[C@@]12CCC3(CCN(S(C)(=O)=O)CC3)[C@@H]1CN(S(C)(=O)=O)C2`, the Percent Effect was -2.26%.

Regarding `Cc1ccc(C(=O)N2CCN(CCCSCC#N)CC2)o1`, the Percent Effect was -3.54%.

As for `CC(=O)N(Cc1ncc(C)o1)C1CCN(CCNC2CCCCC2)C1` (stereo not drawn), the Percent Effect is -1.61%.

On to `Cc1cnc(CN(C)CC2CCCN2c2cccnn2)cn1` (stereo not drawn), for which the Percent Effect stood at 1.21%.

With `Cc1cnn(CC2CCCN2C(=O)c2cnc3n[nH]c(C)c3c2)c1` (stereo not drawn), the Percent Effect was -6.55%.

On to `CC(=O)c1cccc(S(=O)(=O)N2CSCC2C(=O)NCC(F)(F)F)c1` (stereo not drawn), for which the Percent Effect is -3.05%.

As for `CCCN(Cc1ccccc1)Cn1nc(C)c2c(C)onc2c1=O`, the Percent Effect was -7%.

Consider `CN1CCCC(Cc2ccnc3ccncc23)CC1` (stereo not drawn), for which the Percent Effect is -5.09%.

Take `N#Cc1ccccc1CN1C[C@@H]2CC[C@H](C1)N(Cc1cscn1)C2=O`: the Percent Effect was -1.93%.

As for `CSc1ncc(C(=O)N2C[C@H]3CC[C@@H]2CN(Cc2ccccc2)C3)cn1`, the Percent Effect was 0.697%.

For `N#CCSCCCN1CCCN(C(=O)c2ccccc2)CC1`, the Percent Effect was -1.53%.

As to `Cc1nn(C)c(N2CCOCC2)c1CNC(C)c1ccco1` (stereo not drawn), the Percent Effect was -4.24%.

For `COc1cc(CNc2cnn(C)c2)cc2c1OCCO2`, the Percent Effect was -3.52%.

As to `CCOCC1CN(S(C)(=O)=O)Cc2ncn(CC3CC3)c21` (stereo not drawn), the Percent Effect is -2.41%.

With `COc1ccc(C(=O)Nc2cnn(CC(=O)NC3CCCC3)c2)c(O)c1`, the Percent Effect is -2.21%.

Consider `COCC(=O)N1CCCC1c1ccnc(Nc2cnccn2)n1` (stereo not drawn), for which the Percent Effect is -3.17%.

Regarding `Cn1cnc2c1CCN(CCCOc1ccc(C#N)cc1)C2`, the Percent Effect was -7.51%.

`COCCN1CCC(NCc2cccc(F)c2)C1` (stereo not drawn): the Percent Effect is -3.31%.

For `Cc1nc(CCN(C)C(=O)C2COc3ccccc3C2)no1` (stereo not drawn), the Percent Effect is -7.54%.

As for `COCC1CC2(CCN(C(=O)c3cccc(C)c3)CC2)CO1` (stereo not drawn), the Percent Effect is -0.162%.

As to `CC(C)CC(=O)N1CCCn2cnc(CN3CCCC3=O)c2C1`, the Percent Effect is -3.7%.

As to `Cc1nc(C)n(CC2CCCN(Cc3nc(C4CC4)no3)C2)n1` (stereo not drawn), the Percent Effect was -2.19%.

`COc1cccc([C@@H]2CN(C(=O)c3ccc(C)cc3O)C[C@H]2C(=O)O)c1`: the Percent Effect is -3.46%.

Consider `Nc1nc(CN2CCCC(Cn3cncn3)C2)nc2ccccc12` (stereo not drawn), for which the Percent Effect was 1.55%.

Turning to `O=C1C(NS(=O)(=O)c2cc(F)cc(F)c2)CCN1Cc1ccccc1` (stereo not drawn), the Percent Effect was -4.38%.

On to `CCCc1nc(N2Cc3cnn(Cc4ccc(F)cc4)c3C2)no1`, for which the Percent Effect is -3.65%.

As to `COc1cc(N2C[C@H]3OCC[C@H]3[C@H](C(=O)NC3CC3)C2)ncn1`, the Percent Effect was -2.33%.

As to `CCN(Cc1cccc(Cl)c1)Cc1nc2c(cnn2C)c(=O)[nH]1`, the Percent Effect is -5.2%.

Turning to `CC(C)c1ccc(OCn2ccc(C(=O)N3CCCC3)n2)cc1`, the Percent Effect is -3.25%.

On to `CCc1cc(NC2CCN(S(C)(=O)=O)CC2)n2nc(C)c(C)c2n1`, for which the Percent Effect was determined as 0.159%.

`COc1c(CNCC(c2cccc(F)c2)N(C)C)c(C(C)C)nn1C` (stereo not drawn): the Percent Effect was -2.21%.

As to `Cc1ccccc1C(=O)NCc1ccc(N2CCNC(=O)C2)c(F)c1`, the Percent Effect was -3.15%.

The next assay concerns the target T1, Ubiquitin-activating enzyme e1, putative (Leishmania donovani (strain BPK282A1)) (UniProt E9BSI1).
T1 sequence (whole entry): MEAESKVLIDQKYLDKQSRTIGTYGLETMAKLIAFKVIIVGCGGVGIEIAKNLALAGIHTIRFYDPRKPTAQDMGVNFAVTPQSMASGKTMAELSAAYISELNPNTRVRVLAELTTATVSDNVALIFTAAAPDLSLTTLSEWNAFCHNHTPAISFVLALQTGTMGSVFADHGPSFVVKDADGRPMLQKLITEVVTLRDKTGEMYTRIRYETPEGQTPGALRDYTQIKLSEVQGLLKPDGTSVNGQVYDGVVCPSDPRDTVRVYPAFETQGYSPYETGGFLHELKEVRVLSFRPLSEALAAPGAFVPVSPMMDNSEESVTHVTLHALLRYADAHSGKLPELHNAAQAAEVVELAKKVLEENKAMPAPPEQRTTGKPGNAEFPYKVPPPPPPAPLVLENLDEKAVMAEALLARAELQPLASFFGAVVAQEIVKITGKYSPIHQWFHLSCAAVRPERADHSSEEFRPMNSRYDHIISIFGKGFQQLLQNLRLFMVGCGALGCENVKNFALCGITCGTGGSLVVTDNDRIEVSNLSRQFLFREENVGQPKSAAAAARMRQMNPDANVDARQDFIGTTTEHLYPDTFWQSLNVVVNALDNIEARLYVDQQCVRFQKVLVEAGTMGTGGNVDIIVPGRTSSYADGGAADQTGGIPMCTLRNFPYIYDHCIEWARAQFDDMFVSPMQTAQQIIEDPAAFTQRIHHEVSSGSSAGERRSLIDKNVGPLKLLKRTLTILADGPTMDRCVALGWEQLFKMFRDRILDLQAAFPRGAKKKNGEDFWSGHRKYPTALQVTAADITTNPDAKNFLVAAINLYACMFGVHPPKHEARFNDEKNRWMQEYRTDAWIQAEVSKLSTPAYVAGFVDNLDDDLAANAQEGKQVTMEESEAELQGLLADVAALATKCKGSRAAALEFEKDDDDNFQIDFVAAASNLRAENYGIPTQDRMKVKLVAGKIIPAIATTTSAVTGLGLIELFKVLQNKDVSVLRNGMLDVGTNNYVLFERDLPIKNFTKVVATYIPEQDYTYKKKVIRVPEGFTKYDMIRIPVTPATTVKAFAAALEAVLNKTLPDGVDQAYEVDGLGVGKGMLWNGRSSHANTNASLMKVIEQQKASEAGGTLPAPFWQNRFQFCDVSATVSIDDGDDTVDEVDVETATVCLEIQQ
The assay can be described thus: Leishmania donovani Ubiquitin Activating Enzyme (LdE1). It counts as functional. Also on record: scale not given: direction of the effect not stated beside the values. Particulars: 30 µM.
Turning to `CCN(CC)C(=O)c1ccn(COc2cc(C)cc(C)c2)n1`, the Percent Effect is 22.7%.

Consider `Cc1cc(C(=O)N2C[C@@H]3COC[C@]3(c3nnc(C4CC4)o3)C2)on1`, for which the Percent Effect amounted to 13.3%.

For `COC(=O)c1ccc(N2CCN(CCN3CCOCC3)C(C)C2)cc1` (stereo not drawn), the Percent Effect was found to be 15.8%.

For the compound `Cc1ccc(N2CCCC(NCc3cscn3)C2)nn1` (stereo not drawn), the Percent Effect came out at 13.5%.

Take `Cc1noc2ncc(C(=O)N(CC3CCOC3)C3CC3)cc12` (stereo not drawn): the Percent Effect is 7.89%.

On to `Cc1cnn(CC2CCCN2c2nn3cc(C)nc3s2)c1` (stereo not drawn), for which the Percent Effect came out at 11.4%.

Turning to `CCC(NC(=O)C1CCN(S(C)(=O)=O)CC1)c1ccc(OC)c(C)c1` (stereo not drawn), the Percent Effect turned out to be 2.6%.

Take `CNC(=O)[C@@]12CCC3(CCN(S(C)(=O)=O)CC3)[C@@H]1CN(S(C)(=O)=O)C2`: the Percent Effect turned out to be 13.5%.

`Cc1ccc(C(=O)N2CCN(CCCSCC#N)CC2)o1`: the Percent Effect is -5.48%.

`CC(=O)N(Cc1ncc(C)o1)C1CCN(CCNC2CCCCC2)C1` (stereo not drawn): the Percent Effect was determined as 2.7%.

Regarding `Cc1cnc(CN(C)CC2CCCN2c2cccnn2)cn1` (stereo not drawn), the Percent Effect is 15.6%.

`Cc1cnn(CC2CCCN2C(=O)c2cnc3n[nH]c(C)c3c2)c1` (stereo not drawn): the Percent Effect came to 16.5%.

For `CC(=O)c1cccc(S(=O)(=O)N2CSCC2C(=O)NCC(F)(F)F)c1` (stereo not drawn), the Percent Effect was found to be 3.8%.

With `CCCN(Cc1ccccc1)Cn1nc(C)c2c(C)onc2c1=O`, the Percent Effect worked out at 10.8%.

On to `CN1CCCC(Cc2ccnc3ccncc23)CC1` (stereo not drawn), for which the Percent Effect was -1.35%.

As for `N#Cc1ccccc1CN1C[C@@H]2CC[C@H](C1)N(Cc1cscn1)C2=O`, the Percent Effect is 5.41%.

As to `CSc1ncc(C(=O)N2C[C@H]3CC[C@@H]2CN(Cc2ccccc2)C3)cn1`, the Percent Effect stood at 2.74%.

As for `N#CCSCCCN1CCCN(C(=O)c2ccccc2)CC1`, the Percent Effect was -5.48%.

Consider `Cc1nn(C)c(N2CCOCC2)c1CNC(C)c1ccco1` (stereo not drawn), for which the Percent Effect turned out to be 20.8%.

Consider `COc1cc(CNc2cnn(C)c2)cc2c1OCCO2`, for which the Percent Effect was -13.2%.

Turning to `CCOCC1CN(S(C)(=O)=O)Cc2ncn(CC3CC3)c21` (stereo not drawn), the Percent Effect came to 13.5%.

As to `COc1ccc(C(=O)Nc2cnn(CC(=O)NC3CCCC3)c2)c(O)c1`, the Percent Effect stood at 13.7%.

Regarding `COCC(=O)N1CCCC1c1ccnc(Nc2cnccn2)n1` (stereo not drawn), the Percent Effect is 12.2%.

As to `Cn1cnc2c1CCN(CCCOc1ccc(C#N)cc1)C2`, the Percent Effect came out at 2.53%.

On to `COCCN1CCC(NCc2cccc(F)c2)C1` (stereo not drawn), for which the Percent Effect came to 13%.

In the case of `Cc1nc(CCN(C)C(=O)C2COc3ccccc3C2)no1` (stereo not drawn), the Percent Effect turned out to be 13%.

In the case of `COCC1CC2(CCN(C(=O)c3cccc(C)c3)CC2)CO1` (stereo not drawn), the Percent Effect was 5.2%.

`CC(C)CC(=O)N1CCCn2cnc(CN3CCCC3=O)c2C1`: the Percent Effect stood at 0%.

In the case of `Cc1nc(C)n(CC2CCCN(Cc3nc(C4CC4)no3)C2)n1` (stereo not drawn), the Percent Effect came out at 21.6%.

With `COc1cccc([C@@H]2CN(C(=O)c3ccc(C)cc3O)C[C@H]2C(=O)O)c1`, the Percent Effect was 21.6%.

For the compound `Nc1nc(CN2CCCC(Cn3cncn3)C2)nc2ccccc12` (stereo not drawn), the Percent Effect was -2.7%.

For the compound `O=C1C(NS(=O)(=O)c2cc(F)cc(F)c2)CCN1Cc1ccccc1` (stereo not drawn), the Percent Effect stood at 12.7%.

With `CCCc1nc(N2Cc3cnn(Cc4ccc(F)cc4)c3C2)no1`, the Percent Effect came out at 5.33%.

For the compound `COc1cc(N2C[C@H]3OCC[C@H]3[C@H](C(=O)NC3CC3)C2)ncn1`, the Percent Effect is 5.48%.

Turning to `CCN(Cc1cccc(Cl)c1)Cc1nc2c(cnn2C)c(=O)[nH]1`, the Percent Effect is 15.6%.

As to `CC(C)c1ccc(OCn2ccc(C(=O)N3CCCC3)n2)cc1`, the Percent Effect came out at 10.4%.

As to `CCc1cc(NC2CCN(S(C)(=O)=O)CC2)n2nc(C)c(C)c2n1`, the Percent Effect worked out at 4.17%.

With `COc1c(CNCC(c2cccc(F)c2)N(C)C)c(C(C)C)nn1C` (stereo not drawn), the Percent Effect turned out to be 5.2%.

Regarding `Cc1ccccc1C(=O)NCc1ccc(N2CCNC(=O)C2)c(F)c1`, the Percent Effect came out at 8.11%.
